Inconclusive results are not listed. The source made the active and inactive calls. Calls follow the shape of the dose curve; as a rule, active = well fitted cell-killing curve with a large enough effect; inconclusive = small, poorly fitted or top-dose-only effect; inactive = flat fitted curve, though single readings scatter.

This test in a line: Cell Viability - LYMP2-014 (AID 983). Also: nearly all actives have a fitted effect of over 50% in size. To be noted: LYMP2-014 lymphoblastoid cells, viability qHTS; series mostly up to 92.2 µM. The text has this:
NIH Chemical Genomics Center [NCGC]
NIH Molecular Libraries Screening Centers Network [MLSCN]
National Institutes of Environmental Health Sciences [NIEHS]
National Toxicology Program [NTP]
We have developed a 1536-well cell-based assay for quantitative high throughput screening (qHTS) against a number of cell lines to determine in vitro cytotoxicity of small molecules. This particular assay uses a human lymphoblastoid cell line (LYMP2-014) purchased from Coriell Institute for Medical Research.
NCGC Assay Protocol Summary:
The CellTiter-Glo luminescent cell viability assay (Promega) is a homogeneous method to measure the number of viable cells in culture. The end point readout of this assay is based on quantitation of intracellular ATP, an indicator of metabolic activity, using the luciferase reaction. Luciferase catalyzes the oxidation of beetle Luciferin to oxyluciferin and light in the presence of ATP. The luminescent signal is proportional to amount of ATP present.
Using the CellTiter-Glo luminescent cell viability assay, the amount of cellular ATP was measured in the lymphoblastoid cell line with complete culture medium following compound treatment for 24 hours. The assay was performed in opaque white Kalypsys 1536-well plates. In the screen, tetraoctylammonium bromide was used as positive control. Library compounds were measured for their ability to cause acute toxicity in the cell line, as reflected by a decrease in intracellular ATP levels, in a concentration-dependent manner. […] AC50 values were determined from concentration-response data modeled with the standard Hill equation.
qHTS protocol for CellTiter Glo lymphoblastoid cellular assay
[Step] [Parameter] [Value] [Description]
1. Reagent; 5 uL; 2500 lymphoblastoid cells/well
2. Time; 5 hr; 37 C incubation
4. Controls; 23 nL; Tetraoctylammonium bromide 6.4pM to 92 uM
5. Time; 24 hr; 37 C incubation
6. Reagent; 5 uL; CellTiter Glo reagent
7. Time; 30 min; Room Temperature
8. Detection; Luminescence; Viewlux plate reader
Keywords: cell viability, cytotoxicity, lymphoblastoid cell line, luminescence, NTPHTS, NTPHTS_NCGC, NIEHS, DSSTox, MLSMR, MLSCN, NIH Roadmap, qHTS, NCGC
For orientation: Quantitative high-throughput screening tests each substance at several concentrations.
As to `CC1(C)[C@@H]2CC[C@@]1(C)C(=O)C2`, the compound was classed as inactive.

For the compound `COc1ccccc1O`, the result was inactive. Next, `Oc1cccc(O)c1`: “inactive”; `Cc1cc(CC(=O)O)n(C)c1C(=O)c1ccc(Cl)cc1`: “inactive”. To `Cc1cc2nc3c(=O)[nH]c(=O)nc-3n(C[C@H](O)[C@H](O)[C@H](O)CO)c2cc1C` belongs “inactive”; to `CC12CCC(CC1)C(C)(C)O2`, “inactive”; to `O=C1O[C@H]([C@@H](O)CO)C(O)=C1O`, “inactive”. Next, `O=C1c2c(O)cccc2Cc2cccc(O)c21`: “inactive”. As to `NCCNCCNCCN`, the compound was classed as inactive. With `CCCCOC(=O)c1ccc(O)cc1`, the compound was classed as inactive. Next, `CCCCCCCCCCCCOS(=O)(=O)O`: “inactive”. As to `[Cl][In]([Cl])[Cl]`, the call was inactive. Next, `C[C@]12C[C@H](O)[C@H]3[C@@H](CCC4=CC(=O)CC[C@@]43C)[C@@H]1CC[C@@H]2C(=O)CO`: “inactive”; `NCCNCCNCCNCCN`: “inactive”.
